Data from PubChem BioAssay (NCI).
About 79,000 compounds went through this panel and 15% of them were active in at least one assay; those are over-represented in the sample as a whole. Cut-off read from the data, not from the text of the source: active = growth inhibition above about 70%; inactive = the rest.

Legend:
[1] = NCI Yeast Anticancer Drug Screen. Data for the rad50 strain (AID 155);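 note: 0% = growth of vehicle-only cultures of the same strain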; conditions: S. cerevisiae rad50 strain growth inhibition; at 50.0 µM; stronger effect = higher value
How it was run: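 Genetically altered yeast (DNA repair pathway); compound treatment; growth inhibition vs vehicle ctrl.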

[2] = NCI Yeast Anticancer Drug Screen. Data for the mec2-1 strain (AID 157); conditions: S. cerevisiae mec2-1 strain, at 50.0 µM, stronger effect = higher value
How it was run: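 Test agents were screened against the mec2-1 yeast strain, with defined DNA repair or cell cycle alteration. Growth was scored as inhibition against vehicle-only controls.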

[3] = NCI Yeast Anticancer Drug Screen. Data for the sgs1 mgt1 strain (AID 161);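 note: 0% = growth of cultures given vehicle only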; conditions: S. cerevisiae sgs1 mgt1 strain, at 50.0 µM, stronger effect = higher value
How it was run: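 Read-out: growth inhibition vs vehicle controls. Cells: mutant yeast strain deficient in DNA damage repair.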

[4] = NCI Yeast Anticancer Drug Screen. Data for the cln2 rad14 strain (AID 165);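 note: 0% = growth equal to vehicle treated cultures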; conditions: S. cerevisiae cln2 rad14 strain, at 50.0 µM, stronger effect = higher value
How it was run: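 Growth of compound-exposed yeast (cln2 rad14 genotype) measured and expressed as inhibition relative to vehicle.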

[5] = NCI Yeast Anticancer Drug Screen. Data for the bub3 strain (AID 167); conditions: S. cerevisiae bub3 mutant strain, at 50.0 µM, stronger effect = higher value
How it was run: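 Yeast carrying a defined mutation is treated with each compound, and growth is compared with that of vehicle-exposed cells to give inhibition.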

[6] = NCI Yeast Anticancer Drug Screen. Data for the mlh1 rad18 strain (AID 175); conditions: S. cerevisiae mlh1 rad18 strain growth inhibition; at 50.0 µM; stronger effect = higher value
How it was run: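 In this whole-cell yeast screen, a strain with altered DNA damage repair is challenged with compound, and its growth is measured against matched vehicle-treated controls.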

Measured: growth inhibition

O=C1c2ccccc2C(=O)N1CCOCCOCCN1C(=O)c2ccccc2C1=O
inactive: [1] -8.15% | [2] -6% | [3] -17% | [4] -20.7% | [5] -2.7% | [6] 20.4%

c1ccc2c(c1)C(=NOc1nc3ccccc3c3ccccc13)c1ccccc1-2
inactive: [1] -4.85% | [2] 10.6% | [3] 8.75% | [4] 3.65% | [5] 7.95% | [6] 12%

O=C(O)C(O)C(O)C(O)C(O)C(=O)O.[NH-]C1CCCCC1[NH-].[Pt+2] (configuration not stated)
inactive: [1] 8.15% | [2] -3.25% | [3] -1.55% | [4] 12.9% | [5] 8.25% | [6] 6.75%

Cn1cnc([N+](=O)[O-])c1/N=C/c1ccccc1
inactive: [1] 0.1% | [2] 2.95% | [3] -3.95% | [4] -41.3% | [5] -28.5% | [6] -6.5%

O=C1C(OCc2ccccc2)=C(OCc2ccccc2)C(=O)c2ccccc21
inactive: [1] 14.2% | [2] 3.1% | [3] 31.6% | [4] 10.2% | [5] -30.1% | [6] 36.3%

Cc1cccc2c1Oc1ccccc1C2N1C(=O)/C(=C/c2ccc(Cl)c(Cl)c2)SC1=S (configuration not stated)
inactive: [1] -3.8% | [2] -10.2% | [3] 6.75% | [4] 33.8% | [5] -17.8% | [6] 0.4%

N#CC(C#N)SCc1ccccc1
inactive: [1] 17.1% | [2] 2.25% | [3] -5.4% | [4] 6.25% | [5] 9.3% | [6] 17.8%

O=C(NC(=O)c1c(F)cccc1F)Nc1ccc(OCc2ccccc2)cc1
inactive: [1] 24.4% | [2] 0.15% | [3] 5.45% | [4] 9% | [5] -4.15% | [6] 21.4%

CC(C)N(C(=O)C12C3C4C5(C#N)C3C1(C#N)C5C42C#N)C(C)C (configuration not stated)
inactive: [1] -10.4% | [2] -9.9% | [3] -21.8% | [4] 1.5% | [5] -0.7% | [6] -27.4%

CC1=NN(c2nc(N)nc(CCl)n2)C(C)(C)C1
inactive: [1] -8.1% | [2] -0.1% | [3] -6.7% | [4] -4.75% | [5] 17.1% | [6] -77.9%

COc1cccc(N2C(=O)CC(=P(c3ccccc3)(c3ccccc3)c3ccccc3)C2=O)c1
inactive: [1] 40% | [2] 20.6% | [3] 23.9% | [4] -21.7% | [5] -7.9% | [6] 13.4%

CN(C)Cc1ccccc1COC(=O)c1ccccc1
inactive: [1] 19.1% | [2] 20.1% | [3] 26.1% | [4] 11.4% | [5] 17.4% | [6] 17.5%

O=C(O)c1ccc([N+](=O)[O-])cc1OCc1ccccc1
inactive: [1] 13.4% | [2] -5.1% | [3] 12.9% | [4] -39% | [5] -3.4% | [6] 3.95%

CCC(=O)Oc1c2ccsc2c(OC(=O)CC)c2ccsc12
inactive: [1] 29.1% | [2] 6.6% | [3] 32.1% | [4] -3.2% | [5] 29.4% | [6] 13.7%

O=C(OCc1ccccc1)c1ccc(Cl)cc1
inactive: [1] 22.9% | [2] 5.7% | [3] 20.6% | [4] 15.2% | [5] -1.65% | [6] 4.4%

O=C(COc1ccc(Cl)cc1Cl)Nc1c(Cl)cc(Cl)cc1Cl
inactive: [1] 6.7% | [2] 7.6% | [3] -6.45% | [4] 2% | [5] -4.8% | [6] 19.6%

O=C(N/N=C/c1ccc(Cl)cc1Cl)C(O)(c1ccccc1)c1ccccc1
inactive: [1] 17.4% | [2] 16.1% | [3] 10.2% | [4] 22.9% | [5] 10.7% | [6] 19.3%

O=C(O)COc1ccccc1/C=C1/SC(=S)N(c2ccccc2)C1=O
inactive: [1] -1.4% | [2] -10.8% | [3] -7.25% | [4] -41.5% | [5] 0.55% | [6] 1.1%

O=C1CN(/N=C/c2ccc(-c3ccc(Cl)c(Cl)c3)o2)C(=O)N1
inactive: [1] 28.9% | [2] 14.4% | [3] 29.1% | [4] 3.2% | [5] 10% | [6] 5.5%

O=C(NC1C(=O)NNC1c1cccc([N+](=O)[O-])c1)c1ccccc1 (configuration not stated)
inactive: [1] -37.5% | [2] -26.1% | [3] 2.85% | [4] -10.6% | [5] 11.9% | [6] 0.55%

CCCCN(CCCC)CCC(O)c1cc(C(F)(F)F)nc2c(C(F)(F)F)cccc12 (configuration not stated)
inactive: [1] -0.6% | [2] 25.7% | [3] 0.45% | [4] 49.2% | [5] 13.3% | [6] 41.1%

O=C(O)c1c(Cl)c(Cl)c(Cl)c(Cl)c1C(=O)Nc1cccc(C(F)(F)F)c1
inactive: [1] -9.55% | [2] 10.2% | [3] -8.8% | [4] -7.35% | [5] -1.7% | [6] -14.7%

Cc1ccc(NC(=S)Nc2cccc(C(F)(F)F)c2)cc1C
inactive: [1] -11.9% | [2] -4.45% | [3] -5.75% | [4] 4.85% | [5] -7.3% | [6] 20.6%

O=C(CCCC(=O)N/N=C/c1cccc([N+](=O)[O-])c1)N/N=C\c1cccc([N+](=O)[O-])c1
inactive: [1] 26.6% | [2] 21.9% | [3] 5.1% | [4] 26.8% | [5] 2.45% | [6] 26.1%

c1ccc2c(c1)C1OC2c2ccccc21
inactive: [1] -30.2% | [2] -20.3% | [3] -26.4% | [4] -26.3% | [5] -0.4% | [6] -1.25%

O=C(O)Cc1ccc(-c2ccccc2)cc1
inactive: [1] 29.1% | [2] 23.6% | [3] 21.2% | [4] 6.45% | [5] 20.5% | [6] 25.4%

COc1ccc(OCC(C)(C)O)cc1
inactive: [1] -12.6% | [2] -0.4% | [3] 5.6% | [4] 0.2% | [5] -11.2% | [6] -2.55%

Cc1ccc(C2=Nn3c(nc4sc5c(c4c3=O)CCCC5)SC2)cc1
inactive: [1] -25.7% | [2] -19.4% | [3] -39.1% | [4] -5.9% | [5] -27.4% | [6] -21.8%

CN(C)c1ccc(/[N+]([O-])=C/C=C/C=[N+](/[O-])c2ccc(N(C)C)cc2)cc1
inactive: [1] -1.35% | [2] 3.8% | [3] 1.55% | [4] -28.6% | [5] 13.2% | [6] -14.6%

Cc1sc2c(c1C)C(=O)c1cccn1-2
inactive: [1] 4.95% | [2] -27.8% | [3] -21.6% | [4] -2.8% | [5] -13.9% | [6] -1%

COC(=O)Nc1cccc(OC(=O)NC2CCCCC2)c1
inactive: [1] 12.1% | [2] 32.7% | [3] 15.1% | [4] 4.25% | [5] 33.8% | [6] 16.4%

COc1ccc(C2CC(C)(O)Oc3cc4c(cc32)OCO4)cc1 (configuration not stated)
inactive: [1] 47.5% | [2] 26.3% | [3] 13.7% | [4] 43.6% | [5] 44.9% | [6] 27.1%

CCCCN1C(=O)c2ccccc2C1=O
inactive: [1] 5.55% | [2] -10.7% | [3] 27.2% | [4] 7.9% | [5] 9.45% | [6] 13.4%

NC(=O)OCC1CCCCC1OC(N)=O (configuration not stated)
inactive: [1] 26.1% | [2] -17.4% | [3] -14.4% | [4] -92.7% | [5] -2.6% | [6] -10.4%

O=C(c1ccc(Cl)s1)C(Cl)C(Cl)c1ccc(Cl)s1 (configuration not stated)
inactive: [1] -20.5% | [2] -2.4% | [3] 1.2% | [4] -12.4% | [5] 29.6% | [6] -3.55%

COc1ccc(C(C#N)NNc2nc(C)cc(=O)[nH]2)cc1OC (configuration not stated)
inactive: [1] -60.1% | [2] -47.5% | [3] -43.2% | [4] -19.6% | [5] -30.9% | [6] -47%

CCNC(=O)C(C(=O)O)c1ccccc1 (configuration not stated)
inactive: [1] 1.8% | [2] -5.55% | [3] 5.15% | [4] -21.1% | [5] -13.9% | [6] 5.2%
